Test results from article PMC4336329 (PLoS ONE, 2015).
The whole screen tested about 310,000 compounds, of which about 14,000 (4.5%) showed an effect of 50% or more. Effects have a minus sign here. Only a selection was taken, and strong results are over-represented in it overall.

What follows are compounds tested against human ether-à-go-go-related gene (hERG) potassium channel (human, UniProt Q12809) (assay: primary screen, population patch clamp on CHO cells stably expressing hERG; higher = less effect of the substance).
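Also: peak tail current of the secondary pulse compared with the same well before compound.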

human ether-à-go-go-related gene (hERG) potassium channel, sequence (Q12809 whole entry, looked up): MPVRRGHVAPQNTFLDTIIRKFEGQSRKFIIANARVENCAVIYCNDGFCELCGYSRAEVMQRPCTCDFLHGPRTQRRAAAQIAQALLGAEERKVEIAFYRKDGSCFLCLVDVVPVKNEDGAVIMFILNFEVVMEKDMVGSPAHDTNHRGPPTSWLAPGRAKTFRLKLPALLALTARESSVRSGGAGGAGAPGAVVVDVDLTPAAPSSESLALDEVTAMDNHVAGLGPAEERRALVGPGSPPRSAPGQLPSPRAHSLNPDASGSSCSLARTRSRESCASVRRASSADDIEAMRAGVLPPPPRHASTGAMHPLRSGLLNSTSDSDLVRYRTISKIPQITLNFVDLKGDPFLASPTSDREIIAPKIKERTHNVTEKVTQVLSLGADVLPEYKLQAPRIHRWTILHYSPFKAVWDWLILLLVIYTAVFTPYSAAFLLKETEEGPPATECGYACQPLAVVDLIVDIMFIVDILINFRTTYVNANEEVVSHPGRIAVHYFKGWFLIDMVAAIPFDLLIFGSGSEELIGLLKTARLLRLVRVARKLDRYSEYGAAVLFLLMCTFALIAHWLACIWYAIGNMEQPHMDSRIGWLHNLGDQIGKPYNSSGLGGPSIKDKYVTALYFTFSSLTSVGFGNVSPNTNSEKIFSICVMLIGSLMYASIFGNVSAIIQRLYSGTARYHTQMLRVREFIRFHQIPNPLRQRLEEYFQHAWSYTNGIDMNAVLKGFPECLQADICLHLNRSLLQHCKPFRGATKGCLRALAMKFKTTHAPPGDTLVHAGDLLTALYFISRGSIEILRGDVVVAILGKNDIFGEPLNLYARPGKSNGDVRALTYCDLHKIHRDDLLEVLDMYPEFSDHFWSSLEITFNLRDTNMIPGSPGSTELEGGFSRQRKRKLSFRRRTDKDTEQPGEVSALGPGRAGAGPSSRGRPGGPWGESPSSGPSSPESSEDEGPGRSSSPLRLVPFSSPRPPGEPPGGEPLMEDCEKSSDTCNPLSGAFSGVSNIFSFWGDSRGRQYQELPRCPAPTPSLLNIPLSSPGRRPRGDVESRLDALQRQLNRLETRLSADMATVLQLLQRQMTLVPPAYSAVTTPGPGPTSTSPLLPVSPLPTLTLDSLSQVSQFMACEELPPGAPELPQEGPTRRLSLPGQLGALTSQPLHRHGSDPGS

Row | SMILES | hERG current change (%, negative = inhibition) at 10uM [%]
1 | O=S(=O)(Nc1nc2ccccc2nc1Nc1ccc2c(c1)OCO2)c1ccc(F)cc1 | 24.5
2 | CCOC(=O)C1CCCN(C(=O)c2cnn3c(C(F)F)cc(-c4ccc(C)cc4)nc23)C1 (stereo not shown) | -38.4
3 | C=CCn1c(N/N=C/c2ccc(O)cc2)nc2ccccc2c1=O | -17.9
4 | O=C(c1cc(Cl)nc2ccccc12)N1CCN(Cc2ccc3c(c2)OCO3)CC1 | -37.9
5 | S=C(NCc1cccs1)Nc1ccccc1Cl | 9.58
6 | O=C(NC(=S)NCc1ccc(-c2nc3ccccc3s2)cc1)c1ccco1 | 34
7 | CSc1nc(=S)n(-c2ccc([N+](=O)[O-])cc2)c(C)c1C(C)=O | -68.3
8 | COc1ccc(CCN=C(N)C(C)c2ccccc2)cc1OC.Cl (stereo not shown) | 11.4
9 | c1cc(C2CCN(Cc3nc(-c4ccc5c(c4)OCO5)no3)CC2)ccn1 | -19.7
10 | Cc1ccc[n+](CC(=O)Nc2cccc(Cl)c2)c1.[Cl-] | 18.4
11 | CSc1ccc(/C=N/NC(=O)CN2CCN(Cc3ccc(Cl)cc3)CC2)cc1 | -35.1
12 | COc1ccc(S(=O)(=O)N2CCCCCC2)cc1C(=O)NCCc1ccccc1 | -65.5
13 | COCCn1c(SC2CCOC2=O)nc2ccccc2c1=O (stereo not shown) | -31
14 | Cc1cccc(N2CCN(C(=O)CN(C)S(=O)(=O)c3ccc4c(c3)CCC(=O)N4)CC2)c1C | -60.5
15 | O=[N+]([O-])c1cc(Cl)ccc1Sc1ccccn1 | 3.65
16 | COc1cccc(-c2nnc(NC(=O)c3ccc4ncsc4c3)o2)c1 | -8.13
17 | O=C(NCc1ccc(Cl)cc1)c1ccc2c(=O)n(CC3CCCO3)c(=S)[nH]c2c1 (stereo not shown) | 7.01
18 | CCC(=O)NC(NC(=S)Nc1ccccc1Br)C(Cl)(Cl)Cl (stereo not shown) | 18.2
19 | COc1ccc(Nc2nnc(SCc3cc(=O)n4ccsc4n3)s2)cc1 | -68.9
20 | CN(C)C(CNc1ccc(S(C)(=O)=O)cc1[N+](=O)[O-])c1ccccc1 (stereo not shown) | -12.6
21 | Cc1ccc2c(CN3CC(C)CC(C)C3)cc(=O)oc2c1 (stereo not shown) | -2.89
22 | O=c1c2sccc2nc(SCc2cc(=O)n3cc(Cl)ccc3n2)n1Cc1ccccn1 | -26.2

Row | SMILES | hERG current change (%, negative = inhibition) at 10uM [%]
23 | O=C(CN1CCN(Cc2ccccc2F)C1=O)NCCc1ccc(Cl)cc1 | -52.8
24 | Cc1ccc(S(=O)(=O)N2CCCCC2)c2nsnc12 | -54.9
25 | O=C(CCC(=O)N1CCOc2ccccc21)N1CCN(c2ccccc2)CC1 | -70
26 | COc1ccc(OCc2csc(N)n2)cc1 | 39.4
27 | COc1ccc(O)c(CN2CCCC(N3CCN(c4ccc(F)cc4)CC3)C2)c1 (stereo not shown) | -59.7
28 | Cc1cnc(NC(=O)CSc2ccccc2)s1 | 3.88
29 | c1ccc2c(NC3C4CC5CC(C4)CC3C5)nc(N3CCOCC3)nc2c1 (stereo not shown) | -35.1
30 | COc1ccc(CNC(=O)COC(=O)c2cc(-c3ccc(Cl)s3)nc3ccccc23)cc1 | 1.05
31 | CCOC(=O)C(CCCOc1ccccc1C)C(=O)OCC | 6.43
32 | CCc1ccc(OCC(=O)N/N=C(\C)c2ccc3c(c2)OCCO3)cc1 | -21.5
33 | CN1CCN(CCCN2c3ccccc3Sc3ccc(S(=O)(=O)N(C)C)cc32)CC1.CS(=O)(=O)O | -57.4
34 | CCn1c(C)[n+](CCOC(C)=O)c2cc(Cl)c(Cl)cc21.[I-] | -8.87
35 | O=C(COc1ccc(Br)cc1Br)NC(=S)N1CCCc2ccccc21 | -2.7
36 | Cc1cc(NC(=O)c2cc([N+](=O)[O-])ccc2Cl)no1 | 8.65
37 | N=c1c(S(=O)(=O)c2ccc(Br)cc2)cc2c(=O)n3ccccc3nc2n1C1CCCCC1 | 22.8
38 | COCc1ccc([C@@H]2C[C@H]3CN(Cc4cccnc4)C(=O)[C@]34CCCN24)o1 | -3.38
39 | O=C(COC(=O)Cc1ccccc1)Nc1ccc(SC(F)F)cc1 | 5.27
40 | O=C(Nc1ccccc1C(F)(F)F)N1CCN(c2ccc3nncn3n2)CC1 | -1.32
41 | CC1CCN(S(=O)(=O)c2ccc3c(c2)N(CC(=O)NCCCN(Cc2ccccc2)C(C)C)C(=O)CO3)CC1 | -62.5
42 | CCOC(=O)C1=C(C)N(c2ccc(Cl)cc2)C(=O)NC1c1cccc([N+](=O)[O-])c1 (stereo not shown) | -24.8
43 | COc1ccccc1N1CCN(C(=O)CCCn2c(=O)[nH]c3ccsc3c2=O)CC1 | 4.33
